Screening results as filed in PubChem BioAssay.
697 NFkB inh: lowers PMA/ionomycin-induced NF-kB signal in 697 B cells; 697 B-cell NF-kB luciferase reporter, 16 h; inhibition, % at 4 µM; 330,000 tested, 0.33% active; in the data active = inhibition above about 35%
KLF5 inhibitor: kruppel-like factor 5 inhibition; DLD-1 KLF5 promoter-luciferase reporter, luminescence; inhibition, % at 5 µM; 290,000 tested, 0.23% active; AID 1700;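 active = inhibition above a per-plate limit of that plate's mean compound inhibition plus 3 SD, cut at about 60% in these data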;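 also: higher means less KLF5 promoter-driven luciferase light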
ANO1 activ: activates or potentiates the mouse TMEM16A chloride channel. AID 623877. 340,000 tested, 0.3% active. HEK293 TMEM16A/YFP-H148Q/I152L, iodide quench fluorescence; hits give low values. Q8BHY3. B-score at 10 µM;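 active = fluorescence-ratio B-score plate-corrected deviation score at least 3 library SD below zero, with starting fluorescence score within 5 deviations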;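 also: channel opened by trigger with iodide after compound preincubation; score built on the fluorescence ratio of max minus min over baseline; more negative score means more quench and so TMEM16A activation or potentiation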
Target sequence (Q8BHY3 whole entry, looked up): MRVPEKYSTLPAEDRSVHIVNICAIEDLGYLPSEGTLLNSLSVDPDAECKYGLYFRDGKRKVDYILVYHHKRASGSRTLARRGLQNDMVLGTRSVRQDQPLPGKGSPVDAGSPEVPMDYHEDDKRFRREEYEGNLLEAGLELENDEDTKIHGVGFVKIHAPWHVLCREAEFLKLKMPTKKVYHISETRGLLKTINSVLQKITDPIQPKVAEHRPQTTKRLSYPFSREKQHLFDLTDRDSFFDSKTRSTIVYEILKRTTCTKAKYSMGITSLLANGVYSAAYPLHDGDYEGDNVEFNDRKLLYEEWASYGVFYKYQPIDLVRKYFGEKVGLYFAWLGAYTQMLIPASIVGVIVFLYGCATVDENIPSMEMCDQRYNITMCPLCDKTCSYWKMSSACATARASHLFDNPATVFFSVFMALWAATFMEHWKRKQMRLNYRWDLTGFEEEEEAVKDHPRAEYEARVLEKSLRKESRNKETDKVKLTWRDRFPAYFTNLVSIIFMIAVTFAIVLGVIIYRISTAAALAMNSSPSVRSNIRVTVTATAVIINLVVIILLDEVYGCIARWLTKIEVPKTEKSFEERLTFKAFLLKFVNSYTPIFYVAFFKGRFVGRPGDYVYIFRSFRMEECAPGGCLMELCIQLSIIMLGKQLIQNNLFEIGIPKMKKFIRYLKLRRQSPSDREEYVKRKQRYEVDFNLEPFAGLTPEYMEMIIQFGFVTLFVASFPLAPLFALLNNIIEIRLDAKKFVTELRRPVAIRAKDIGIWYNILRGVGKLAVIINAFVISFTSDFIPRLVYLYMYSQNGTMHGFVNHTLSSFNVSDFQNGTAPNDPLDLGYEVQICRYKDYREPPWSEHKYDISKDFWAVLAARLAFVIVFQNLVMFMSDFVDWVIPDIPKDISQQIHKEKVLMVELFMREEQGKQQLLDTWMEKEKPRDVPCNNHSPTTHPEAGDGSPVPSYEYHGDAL
Jurkat NFkB inh: lowers PMA/ionomycin-induced NF-kB signal in Jurkat cells | AID 435003 | 330,000 tested, 0.53% active | inhibition, % at 4 µM | PMA/ionomycin-induced NF-kB luciferase reporter, luminescence; in the data active = inhibition above about 50%
aSyn 5UTR inh: MLPCN primary screen, SNCA 5' untranslated region | alpha-synuclein 5'UTR reporter, inhibitor activity | inhibition, % (tested at 7.5 µM) | 300,000 tested, 0.82% active | AID 1813; in the data active = inhibition above about 60%;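 also: H4 neuroglioblastoma cells stably carrying SNCA 5'UTR luciferase fusion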
ANO1 block: inhibitors of mouse TMEM16A calcium-activated chloride channel. normalized B-score (activity score, 25-100; higher = stronger inhibition) at 10 µM. HEK293 TMEM16A/YFP iodide influx fluorescence, ionomycin. 310,000 tested, 1.2% active. Q8BHY3. AID 588511;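 active = ratio plate-corrected score three or more library SD toward inhibition, starting fluorescence score within five deviations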;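 also: score derived from kinetic fluorescence span divided by baseline fluorescence per well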
KLF5 confirm: confirmation of KLF5 inhibitors. AID 1834. shares compounds with KLF5 inhibitor. DLD-1 KLF5 promoter firefly luciferase reporter, luminescence. 610 tested, 79% active. inhibition, % at 4 µM;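 active = inhibition above a set limit taken from the earlier primary screen, cut at about 63% in these data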
IEC-6 tox: rat IEC-6 cytotoxicity, KLF5 inhibitor counter-screen; shares compounds with KLF5 inhibitor; IEC-6 rat intestinal cells, viability luminescence; inhibition, % at 4 µM; 610 tested, 56% active; AID 1905; in the data active = inhibition above about 23%;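 also: cells exposed to compounds for 48 hours before viability read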
Jurkat NFkB conf: inhibitors of the PMA/ionomycin-induced NF-kB reporter in Jurkat cells, retest. AID 435020. 2,700 tested, 27% active. Jurkat NF-kB luciferase, 16 h. inhibition, % at 4 µM. shares compounds with Jurkat NFkB inh;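 active = inhibition reaching about 45% at 4 µM in either replicate, limit read from the data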
697 NFkB conf: lowers PMA/ionomycin-induced NF-kB signal in 697 B cells. shares compounds with 697 NFkB inh. 697 B-cell NF-kB luciferase, 16 h. inhibition, % at 4 µM. 2,000 tested, 35% active; in the data active = inhibition mostly above about 28%, no sharp cut-off; inactive = mostly below about 22%
Large screens that a line does not name were inactive (follow-up assays come after a bar, where shown). The list is not random: actives were taken first. Their share in the collection is about 2.5%.

O=C(Nc1cccc(C(=O)O)c1)Nc1ccc2c(c1)OCO2	697 NFkB inh 70.5, KLF5 inhibitor 95.5, Jurkat NFkB inh 87.9, aSyn 5UTR inh 99.4 | KLF5 confirm 89.0 | IEC-6 tox inactive | Jurkat NFkB conf 68.9 | 697 NFkB conf 69.3
CCn1nc(C(=O)N2CCN(Cc3nc4ccccc4s3)CC2)c2ccccc2c1=O	none (no result: KLF5 inhibitor, aSyn 5UTR inh, ANO1 block)
Cc1cccc(C(=O)N[C@H](C(=O)Nc2cc(S(=O)(=O)N3CCCCC3)ccc2C)C(C)C)c1	none
NC(=O)CC[C@H](NC(=O)c1ccc(Cl)cc1)C(=O)NNC(=O)COc1cccc(Br)c1	none (no result: KLF5 inhibitor, aSyn 5UTR inh, ANO1 block)
C[C@]1(CO)CCC[C@@]2(C)C1CC[C@@H](CO)[C@@H]2CCc1ccoc1 (stereo partly specified)	none (no result: ANO1 activ)
COc1ccccc1CNc1ncc(-c2ccc(F)cc2)n1C	none
COc1ccc(Cc2nnc(NC(=O)c3ccc(OC)c(OC)c3)s2)cc1	none
CC(C#N)Sc1nnc(-c2ccccc2F)n1C1CC1 (stereo unspecified)	none
C[C@@H]1C=CC(=O)O[C@@H]1c1ccc(C(F)(F)F)cc1	697 NFkB inh 60.4, KLF5 inhibitor 61.8, Jurkat NFkB inh 97.2 (no result: ANO1 activ) | KLF5 confirm inactive | IEC-6 tox inactive | Jurkat NFkB conf 96.8 | 697 NFkB conf inactive
O=C(Nc1nnc(SCc2ccc(F)cc2)s1)c1cccnc1Cl	none
CCOC(=O)Nc1c(Cl)n(C)c(=O)n(C)c1=O	none
COc1ccc(-c2nc(-c3ccc(Br)cc3)no2)c(OC)c1	none | Jurkat NFkB conf inactive
CCN(CC(=O)NC(C)(C)C)Cc1cc(=O)n2c(-c3ccccc3)csc2n1	none
Cc1ccc2c(c1)COc1c3ccc(C(=O)O)cc3nn1-2	697 NFkB inh 75.8, KLF5 inhibitor 92.1, Jurkat NFkB inh 92.7 | KLF5 confirm inactive | IEC-6 tox inactive | Jurkat NFkB conf 68.2 | 697 NFkB conf inactive
O=C1C2C3C=CC(C4CC34)C2C(=O)N1CCCCN1CCN(c2ccc(F)cc2)CC1 (stereo unspecified)	none (no result: KLF5 inhibitor)
CCCCCOC(=O)c1[nH]c2c(c1C)C(=O)CC(c1ccco1)C2 (stereo unspecified)	KLF5 inhibitor 78.5, Jurkat NFkB inh 66.7 | KLF5 confirm 87.6 | IEC-6 tox 77.1 | Jurkat NFkB conf 49.0 | 697 NFkB conf inactive
CCOc1cc(/C=N/NC(=O)c2ccc3c(c2)OCCO3)cc(Br)c1O	none
CCOC(=O)c1c(C)oc2ccc(O)c(CN(C)C)c12	none
COc1ccc(C(=O)N/N=C/c2cc(Br)ccc2O)cc1OC	697 NFkB inh 37.0, KLF5 inhibitor 68.2 | KLF5 confirm 91.8 | IEC-6 tox inactive | 697 NFkB conf inactive
COc1cc(-c2noc(C)c2C(=O)NCCc2cccs2)cc(OC)c1OC	none (no result: KLF5 inhibitor, aSyn 5UTR inh, ANO1 block)
COc1cc2c(cc1NC(=O)c1ccc(C(C)(C)C)cc1)CCCC2	none | 697 NFkB conf inactive
NC(=O)NNc1ncc(C(F)(F)F)cc1Cl	none
NS(=O)(=O)c1ccc(N=Nc2ccc(O)c3ncccc23)cc1	KLF5 inhibitor 80.1, aSyn 5UTR inh 63.7 | KLF5 confirm 74.1 | IEC-6 tox inactive | 697 NFkB conf inactive
CN=c1scc(-c2ccccc2F)n1/N=C/c1ccc[nH]1	697 NFkB inh 35.5, KLF5 inhibitor 94.2, Jurkat NFkB inh 69.8, aSyn 5UTR inh 83.1 | KLF5 confirm 106.4 | IEC-6 tox inactive | Jurkat NFkB conf 75.2 | 697 NFkB conf 42.4
CN(Cc1nc2ccccc2c(=O)[nH]1)C(=O)c1cccc(S(=O)(=O)N2CCCCCC2)c1	none (no result: KLF5 inhibitor, aSyn 5UTR inh, ANO1 block)
Cc1cc(C)c2nc(NC(=O)[C@@H](NC(=O)c3cccc(S(=O)(=O)N4CCOCC4)c3)C(C)C)sc2c1	697 NFkB inh 54.0, KLF5 inhibitor 73.8 | KLF5 confirm 100.0 | IEC-6 tox 45.2 | 697 NFkB conf 54.0
CC(C)(C)c1ccc(/C=N/Nc2ccc(C(=O)O)cc2)cc1	KLF5 inhibitor 66.0, Jurkat NFkB inh 59.0 | KLF5 confirm 94.4 | IEC-6 tox 34.0 | Jurkat NFkB conf inactive | 697 NFkB conf inactive
CN(C)c1ccc(/C=C(\C#N)c2ccccn2)cc1	KLF5 inhibitor 68.8, aSyn 5UTR inh 101.5 | KLF5 confirm 65.8 | IEC-6 tox inactive | 697 NFkB conf inactive
COc1ccc(C2C(O)C(c3c[nH]c4ccccc34)=NN2C(=O)CCl)cc1 (stereo unspecified)	697 NFkB inh 97.4, KLF5 inhibitor 101.8, Jurkat NFkB inh 100.4, aSyn 5UTR inh 107.8 | KLF5 confirm 99.5 | IEC-6 tox 101.0 | Jurkat NFkB conf inactive | 697 NFkB conf inactive
O=C(NCCc1ccccc1)c1ccc2c(c1)OCCCO2	697 NFkB inh 63.2, KLF5 inhibitor 100.0, Jurkat NFkB inh 87.0, aSyn 5UTR inh 107.1 | KLF5 confirm 109.1 | IEC-6 tox inactive | Jurkat NFkB conf 89.3 | 697 NFkB conf 65.8
CCCCCCCCCn1ccc(=N)cc1	697 NFkB inh 45.4, KLF5 inhibitor 71.7, Jurkat NFkB inh 92.2, aSyn 5UTR inh 81.9 | KLF5 confirm 61.7 | IEC-6 tox 54.9 | Jurkat NFkB conf 76.8 | 697 NFkB conf 57.8
COc1cccc(NC(=O)Nc2cccc(C(=O)O)c2)c1	697 NFkB inh 56.7, KLF5 inhibitor 75.5, Jurkat NFkB inh 70.1 | KLF5 confirm 65.0 | IEC-6 tox inactive | Jurkat NFkB conf 50.0 | 697 NFkB conf 58.0
O=C(CCCc1ccccc1)c1ccc2c(c1)OCCO2	KLF5 inhibitor 70.2, aSyn 5UTR inh 86.2 | KLF5 confirm 88.2 | IEC-6 tox inactive | 697 NFkB conf inactive
COc1cc(/C=N/O)ccc1OCc1ccc(C(=O)O)cc1	697 NFkB inh 84.8, KLF5 inhibitor 83.9, Jurkat NFkB inh 85.4, aSyn 5UTR inh 115.9 | KLF5 confirm 94.5 | IEC-6 tox inactive | Jurkat NFkB conf 67.1 | 697 NFkB conf 48.4
COc1cccc2c1C(CO)N1C(C#N)C3CC(C(=O)O)C(C1C2)N3C (stereo unspecified)	697 NFkB inh 103.7, KLF5 inhibitor 109.9, Jurkat NFkB inh 97.2 (no result: aSyn 5UTR inh) | KLF5 confirm 108.8 | IEC-6 tox 99.8 | Jurkat NFkB conf 96.4 | 697 NFkB conf 102.2
O=C(O)CSCC(=O)Nc1ccc(C2CCCCC2)cc1	697 NFkB inh 90.2, KLF5 inhibitor 74.9, Jurkat NFkB inh 63.2, aSyn 5UTR inh 108.1 | KLF5 confirm 77.1 | IEC-6 tox inactive | Jurkat NFkB conf 77.6 | 697 NFkB conf 83.2
Cc1ccc(NC(=O)c2sc3ccccc3c2Cl)nc1	none | 697 NFkB conf inactive
Cc1nn(Cc2ccccc2Cl)c(C)c1C(=O)Nc1nnc(C2CC2)s1	none | 697 NFkB conf inactive
